NPC1 promoter act – NPC1 promoter activation. Huh7 NPC1 promoter luciferase reporter, 24 h. Potency, µM (doses to about 9.22 µM), for inactives: at the top dose activation, actives largely listed as activators. 320,000 tested, 2.4% active; also: % of control where 0% means no effect; nearly all actives have a fitted effect of over 60% in size
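Huh7 reporter cells (NPC1 promoter driving luciferase) are dosed with compound for 24 h at 37 °C, 5% CO2; luciferase detection reagent is then added and luminescence measured after 10 min at ambient temperature.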
Rab9 prom act – activators of Rab9 promoter; AID 485297; 320,000 tested, 2.8% active; Huh7 Rab9 promoter-luciferase reporter, luminescence, 24 h; Potency, µM (series often up to 9.22 µM), inactives show top-dose activation, negative = inhibition, most hits filed as activators; also: % of control where 0% means no effect; nearly all actives have a fitted effect of over 60% in size
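Rab9 promoter-driven luciferase in stably transfected Huh7 cells; 1500 cells/well rested 2 h, exposed to compound in DMSO for 24 h at 37 °C, 5% CO2. Luminescence read 10 min after adding luciferase reagent at ambient temperature.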
ELG1 genotoxic – induces genotoxicity in HEK293T cells with luciferase-tagged ELG1. HEK293T ELG1-luciferase reporter, luminescence, 16 h. Potency, µM (doses to about 46 µM), without a hit: at the highest dose activity change, positive = activation, hits mostly activators. 330,000 tested, 1.3% active; also: % of control where 0% means no effect; nearly all actives have a fitted effect of over 60% in size
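16 hr compound incubation (37 °C, 5% CO2) of HEK293T cells carrying luciferase-tagged ELG1; luciferase then measured by ONE-Glo luminescence after 30 min at RT.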
ELG1 repair inh – ELG1-dependent DNA repair inhibition. 330,000 tested, 2.3% active. Potency, µM (titrated, usually from 46.1 µM), without a hit: at the highest dose activity change, negative = inhibition, hits mostly inhibitors. HEK293T ELG1-luciferase reporter, luminescence, 16 h; DNA damage induced by 5-fluorouridine; also: % is scaled to controls: 0 for no effect and ±100 for the full control effect; nearly all actives have a fitted effect of over 55% in size
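5-Fluorouridine DNA damage + compound/DMSO, 2,000 cells/well, 16 h, 37 °C/5% CO2. ONE-Glo, 30 min RT, luminescence. Readout = decrease in reporter signal.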
FLuc modulator – inhibits or activates purified firefly luciferase, miR-21 counter-screen. Potency, µM (doses to about 57.5 µM), inactives show top-dose activity change, negative = inhibition, usual class: inhibitors. P08659. AID 588342. 360,000 tested, 6.9% active. purified FLuc, Km substrates, luminescence inhibition;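 also: plate controls were vehicle for no effect and reference inhibitor for full effect; nearly all actives have a fitted effect of over 55% in size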
Target sequence (P08659 whole entry, looked up): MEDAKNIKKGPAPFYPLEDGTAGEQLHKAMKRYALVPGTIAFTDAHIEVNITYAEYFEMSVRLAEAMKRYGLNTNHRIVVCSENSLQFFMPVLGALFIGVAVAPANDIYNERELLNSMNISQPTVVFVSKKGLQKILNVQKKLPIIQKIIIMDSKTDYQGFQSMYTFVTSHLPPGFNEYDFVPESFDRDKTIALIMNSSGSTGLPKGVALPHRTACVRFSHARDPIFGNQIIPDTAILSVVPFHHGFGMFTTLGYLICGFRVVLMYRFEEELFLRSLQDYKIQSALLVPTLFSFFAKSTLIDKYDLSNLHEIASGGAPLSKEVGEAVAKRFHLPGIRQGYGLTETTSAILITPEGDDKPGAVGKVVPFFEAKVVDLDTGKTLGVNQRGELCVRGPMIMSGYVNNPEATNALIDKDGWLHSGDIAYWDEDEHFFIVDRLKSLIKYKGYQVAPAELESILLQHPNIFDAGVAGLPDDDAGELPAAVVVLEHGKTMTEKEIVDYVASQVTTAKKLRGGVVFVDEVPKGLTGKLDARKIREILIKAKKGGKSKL
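Biochemical qHTS of compounds, final roughly 60 µM downward over six points, against 10 nM purified firefly luciferase using Km concentrations of substrates (10 uM D-luciferin, 10 uM ATP) in Tris acetate pH 7.5 buffer; luminescence output.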
SMN2 splice enh – enhancers of SMN2 splice variant expression | HEK293 SMN2-luciferase splicing reporter, luminescence, 30-36 h | Potency, µM (series often up to 46.1 µM), without a hit: top-dose activity change, positive = activation, usual class: activators | 210,000 tested, 2.8% active | AID 1458; also: % of control where 0% means no effect; nearly all actives have a fitted effect of over 55% in size
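HEK293 cells carry an SMN2 […]–luciferase reporter in which exon 7 inclusion puts luciferase in frame. Cells were plated 10-12 h before compound addition, then incubated 30-36 h at 37C. ONE-Glo luminescence was read; sodium butyrate at 4.5 mM final served as control.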
ELG1 FLuc counter – luciferase inhibition in cell-free luciferin readout for ELG1 hits; shares compounds with ELG1 repair inh; AID 624247; 350 tested, 3% active; Potency, µM (doses to about 46.1 µM), without a hit: top-dose activity change, negative = inhibition, most hits filed as inhibitors; cell-free firefly luciferase luminescence counter-screen, ViewLux; also: % is scaled to controls: 0 for no effect and ±100 for the full control effect
ELG1 unstim viab – counter-screen for ELG1 repair inhibitors: unstimulated cell viability. shares compounds with ELG1 repair inh. cell viability counter-screen, unstimulated, luminescence. Potency, µM (top dose mostly 45.9 µM), for the others: at the top dose activity change, negative = loss of viability, usual class: cytotoxic. 900 tested, 8% active;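 also: compound exposure lasted 16 hours before reading; % is scaled to controls: 0 for no effect and ±100 for the full control effect; nearly all actives have a fitted effect of over 55% in size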
FLuc enzyme – firefly luciferase inhibition counter-screen; Potency, µM (doses to about 57.5 µM), for inactives: top-dose activity, negative = inhibition, most hits filed as inhibitors; shares compounds with ELG1 repair inh; AID 624253; purified firefly luciferase, luminescence counter-screen; 350 tested, 10% active; also: % is scaled to controls: 0 for no effect and ±100 for the full control effect
Active calls of the source: *; [ ] = another dose, or the depositor's remark. A selection: hits, their analogues and other compounds. The true share with any hit is near 9.2%. Calls follow the shape of the dose curve; as a rule, active = well fitted curve in the direction sought with a large enough effect; inconclusive = small, poorly fitted or top-dose-only effect, or another doubt; inactive = no such curve, though single readings can be large; an effect the other way counts as inactive or inconclusive. Potency is read from the fitted curve at half-maximal effect.

Screening CCS(=O)(=O)N1CCN(c2ccc(C(=O)NC3C4CC5CC(C4)CC3C5)cc2[N+](=O)[O-])CC1 (stereo not given) returned NPC1 promoter act -7%, Rab9 prom act -5%, ELG1 genotoxic 0%, ELG1 repair inh 12µM*, FLuc modulator -1% and SMN2 splice enh -43%.
COc1ccc([C@H]2Cc3cc(O)cc(O)c3C(=O)O2)cc1O was read as ELG1 genotoxic 5.2µM*, ELG1 repair inh inconclusive and ELG1 unstim viab 9%.
`CCN(CC)S(=O)(=O)c1ccc(N2CCCC2)c(NC(=O)C2CSC3(C)CCC(=O)N23)c1` (stereo not given) gave NPC1 promoter act -4%, Rab9 prom act 1%, ELG1 genotoxic -4%, ELG1 repair inh -17% and FLuc modulator 0%.
For CN(C)c1ccc(-c2cc3ccccc3c(=O)o2)cc1 the results were ELG1 genotoxic inconclusive, ELG1 repair inh inconclusive, ELG1 FLuc counter 86%, ELG1 unstim viab inconclusive and FLuc enzyme 0.18µM*.
Screening CCCCc1ccc(NC(=O)Nc2cc(C)nn2C)cc1 returned NPC1 promoter act -3%, Rab9 prom act -2%, ELG1 genotoxic 9%, ELG1 repair inh 4.1µM* and FLuc modulator inconclusive.
Screening CC(=O)C(C)n1c(CN2CCN(C(=O)c3ccco3)CC2)nc2c1c(=O)n(C)c(=O)n2C (stereo not given) returned NPC1 promoter act 0%, Rab9 prom act 4%, ELG1 genotoxic 8%, ELG1 repair inh inconclusive and FLuc modulator 3%.
`CC1(C)CC(=O)C(C=Nc2ccc3c(c2)OCO3)=C(O)C1` gave NPC1 promoter act 0%, Rab9 prom act 18%, ELG1 genotoxic inconclusive, ELG1 repair inh inconclusive, FLuc modulator 15µM* and SMN2 splice enh inconclusive.
CN1C(=O)Cc2cc(S(=O)(=O)CCC(=O)N3CCN(c4ccc(Cl)cc4)CC3)ccc21 was read as FLuc modulator -4%.
`COc1ccc(C(=O)Nc2ccc3oc(-c4ccc(F)cc4Cl)nc3c2)cc1` gave FLuc modulator -11%.
Screening CCSc1nnc(NC(=O)c2csc(C)c2)s1 returned NPC1 promoter act 2.8µM*, Rab9 prom act 2.2µM*, ELG1 genotoxic inconclusive, ELG1 repair inh inconclusive, FLuc modulator -17%, SMN2 splice enh 14µM*, ELG1 FLuc counter 59%, ELG1 unstim viab 10% and FLuc enzyme inconclusive.
CN1CCN(C(=O)/C=C/c2ccc3c(c2)OCO3)CC1 was read as NPC1 promoter act 1%, Rab9 prom act 13%, ELG1 genotoxic 3%, ELG1 repair inh inconclusive, FLuc modulator -4% and SMN2 splice enh 1%.
For Cc1ccc(C(=O)Nc2cccc(C(=O)NCc3ccccc3)c2)o1 the results were NPC1 promoter act -2%, Rab9 prom act 1%, ELG1 genotoxic 0%, ELG1 repair inh -20%, FLuc modulator inconclusive and SMN2 splice enh -19%.
For CC(=NNC(=O)c1cccs1)c1ccc2c(c1)OCCO2 the results were ELG1 genotoxic 16µM*, ELG1 repair inh inconclusive and ELG1 unstim viab inconclusive.
Screening COc1ccc(-c2nsc3c(N4CCN(C(=O)c5ccco5)CC4)ncnc23)cc1 returned NPC1 promoter act 16%, Rab9 prom act 26%, ELG1 genotoxic -4%, ELG1 repair inh 19%, FLuc modulator inconclusive and SMN2 splice enh -34%.
Cc1c(NC(=O)c2ccccc2N)cccc1C(=O)O was read as NPC1 promoter act 1.3µM*, Rab9 prom act 1.8µM*, ELG1 genotoxic inconclusive, ELG1 repair inh inconclusive and FLuc modulator 9.5µM*.
N#C/C(=C\c1ccc(N2CCOCC2)cc1)c1ccccc1 was read as NPC1 promoter act 2.8µM*, Rab9 prom act 1µM*, ELG1 genotoxic 4.1µM*, ELG1 repair inh inconclusive, FLuc modulator inconclusive and SMN2 splice enh 3.2µM*.
Screening CCOC(=O)c1ccc(NC(=O)c2ccc3c(c2)OCO3)cc1 returned NPC1 promoter act 27%, Rab9 prom act inconclusive, ELG1 genotoxic 0%, ELG1 repair inh inconclusive, FLuc modulator inconclusive and SMN2 splice enh 16%.
For COc1ccc(OC)c(S(=O)(=O)N/N=C(/C)c2ccc3c(c2)OCO3)c1 the results were NPC1 promoter act -2%, Rab9 prom act 0%, ELG1 genotoxic 5%, ELG1 repair inh 0% and FLuc modulator -4%.
`COc1ccccc1N(C)S(=O)(=O)c1ccc(C(=O)Nc2ccc(N3CCOCC3)cc2)cc1` gave NPC1 promoter act 0%, Rab9 prom act -6%, ELG1 genotoxic -11%, ELG1 repair inh 23µM*, FLuc modulator 3% and SMN2 splice enh -46%.
`NCCSCc1ccccc1Cl` gave SMN2 splice enh -28%[9.22 µM].
Cc1ccc(N/C=C/C(=O)C(C)(C)C)c(O)c1 was read as NPC1 promoter act 4%, Rab9 prom act 17%, ELG1 genotoxic 10%, ELG1 repair inh -6%, FLuc modulator 19µM* and SMN2 splice enh 4%.
For N/C(=N\OC(=O)c1ccccc1F)c1cccc([N+](=O)[O-])c1 the results were NPC1 promoter act 2.8µM*, Rab9 prom act 2.8µM*, ELG1 genotoxic inconclusive, ELG1 repair inh inconclusive and FLuc modulator 3.4µM*.
For Cc1ccc2onc(CNC(=O)N3CCN(c4cc(Cl)ccc4C)CC3)c2c1 the results were FLuc modulator -12%.

Screens: PubChem BioAssay, National Center for Advancing Translational Sciences (NCATS)
